This passage reports growth inhibition results from PubChem BioAssay (NCI).

Molecules are shown by their SMILES. Compounds without any hit were thinned out: in the full panel of roughly 79,000, 15% have a hit. Values without a mark were called inactive. Activity calls are given as the source filed them. No stated cut-off is given here; in the data, active means growth inhibition above about 70%; inactive means the rest.

Assay [1] in a line: NCI Yeast Anticancer Drug Screen. Data for the rad50 strain (AID 155).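 Further: 0% = growth of vehicle-only cultures of the same strain.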 Particulars: S. cerevisiae rad50 strain growth inhibition; at 50.0 µM; active compounds read high. The essentials:
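Yeast carrying a defined DNA repair defect were exposed to test compounds, and growth was compared with vehicle-treated controls to give percent inhibition.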

Assay [2] is described as follows: NCI Yeast Anticancer Drug Screen. Data for the mec2-1 strain (AID 157). The following applies: S. cerevisiae mec2-1 strain, at 50.0 µM, active compounds read high. In short, it runs like this:
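Each compound was tested on mec2-1 yeast, a strain altered in DNA damage repair or cell cycle control. Growth inhibition is reported relative to vehicle.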

Assay [3] can be described thus: NCI Yeast Anticancer Drug Screen. Data for the sgs1 mgt1 strain (AID 161).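 Further: 0% = growth of cultures given vehicle only.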 Particulars: S. cerevisiae sgs1 mgt1 strain, at 50.0 µM, active compounds read high. The essentials:
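Test agents were incubated with a DNA-repair-mutant yeast strain. Growth was then read and compared against vehicle-treated controls.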

The nature of assay [4]: NCI Yeast Anticancer Drug Screen. Data for the cln2 rad14 strain (AID 165).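 Further: 0% = growth equal to vehicle treated cultures.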 Particulars: S. cerevisiae cln2 rad14 strain, at 50.0 µM, active compounds read high. In short, it runs like this:
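Test compounds were added to cln2 rad14 yeast cultures; inhibition of growth was then determined by comparison with vehicle treatment.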

Assay [5] can be described thus: NCI Yeast Anticancer Drug Screen. Data for the bub3 strain (AID 167). Particulars: S. cerevisiae bub3 mutant strain, at 50.0 µM, active compounds read high. The essentials: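 Compounds were applied to a genetically altered yeast strain carrying a cell-cycle control defect. Growth inhibition was scored against vehicle-treated controls.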
A short description of assay [6]: NCI Yeast Anticancer Drug Screen. Data for the mlh1 rad18 strain (AID 175). The following applies: S. cerevisiae mlh1 rad18 strain growth inhibition; at 50.0 µM; active compounds read high. In short, it runs like this:
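Inhibition values reflect reduced growth of mutant yeast versus vehicle-treated controls following compound exposure; the mutations affect DNA damage repair.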

Turning to `COc1cc2c(c(OC)c1OC)C(=O)[C@@H](O)[C@H]2N`, the growth inhibition was -10.4% in assay [1]; -31.9% in assay [2]; -13% in assay [3]; -25.5% in assay [4]; -23.8% in assay [5]; -41.5% in assay [6].
Turning to `Clc1nc(N2CCCCC2)c2[nH]cnc2n1`, the growth inhibition was -35.2% in assay [1]; -6.2% in assay [2]; 6.75% in assay [3]; -9.8% in assay [4]; -1.6% in assay [5]; -0.9% in assay [6].
For `CN(C)/C=N/NC(=O)C(O)(c1ccccc1)c1ccccc1`, the growth inhibition is -7.45% in assay [1]; 9.8% in assay [2]; -7.85% in assay [3]; -0.25% in assay [4]; 1.55% in assay [5]; 7.15% in assay [6].
Take `O=C(OCc1ccccc1)/C(c1ccccc1)=[N+]1/C(=S)Nc2ccc([N+](=O)[O-])cc21`: the growth inhibition in assay [1] was 3%; in assay [2], -5%; in assay [3], 1.6%; in assay [4], 3.8%; in assay [5], 13.9%; in assay [6] it was 7.9%.
For the compound `O=C(O)C12CC3(C(=O)O)CC(C(=O)O)(CC(C(=O)O)(C1)C3=O)C2=O`, the growth inhibition was -11.3% in assay [1]; 13.4% in assay [2]; -24.4% in assay [3]; -4.15% in assay [4]; -28.1% in assay [5]; 17.3% in assay [6].
Consider `CC(=O)Oc1ccc2c(-c3ccccc3)c(Oc3ccc(Cl)cc3)c(=O)oc2c1`, for which the growth inhibition in assay [1] was -4.2%; in assay [2], -5.05%; in assay [3] it was -3.7%; in assay [4], -16.1%; in assay [5], 3.3%; in assay [6], 4.35%.
As to `O=C(NC/C(Cl)=C/Cl)Nc1cccc2c1CCCC2`, the growth inhibition was -5.5% in assay [1]; -13.2% in assay [2]; 19.8% in assay [3]; -10.8% in assay [4]; 22% in assay [5]; 3.6% in assay [6].
For `O=C(N/N=C/c1ccccc1Cl)c1ccccc1`, the growth inhibition in assay [1] was -19.4%; in assay [2], -1.25%; in assay [3], -5.3%; in assay [4], -7.55%; in assay [5] it was -4.05%; in assay [6] it was -9.6%.
As to `CC(=O)OCN(C)N=Nc1ccc(C(C)=O)cc1`, the growth inhibition in assay [1] was -4.6%; in assay [2], -11.3%; in assay [3], -27.8%; in assay [4], -22.7%; in assay [5] it was 20.9%; in assay [6], 5.45%.
For `O=C1OC(c2ccccc2)=N/C1=C\c1ccc(F)cc1`, the growth inhibition was -10.4% in assay [1]; -17.5% in assay [2]; -1.75% in assay [3]; -10.2% in assay [4]; -19.3% in assay [5]; -3.75% in assay [6].
For the compound `CCC(CC)CC(=O)OC/C(=N\Nc1ccc([N+](=O)[O-])cc1[N+](=O)[O-])c1ccc(-c2ccccc2)cc1`, the growth inhibition is -30.9% in assay [1]; 0.15% in assay [2]; -2.85% in assay [3]; -33.8% in assay [4]; -12.2% in assay [5]; -7% in assay [6].
Take `O=C(NC1=C(Cl)C(=O)c2ccccc2C1=O)C(=O)c1c(O)c2ccccc2oc1=O`: the growth inhibition was 83.5% (active) in assay [1]; 85.8% (active) in assay [2]; 87.8% (active) in assay [3]; 84.2% (active) in assay [4]; 84.6% (active) in assay [5]; 91.3% (active) in assay [6].
`C[C@H](CCC(=O)O[C@@H]1CC[C@@]2(C)C(CC[C@H]3[C@@H]4CC[C@H]([C@H](C)CCc5nc6ccccc6[nH]5)[C@@]4(C)CC[C@@H]32)C1)[C@H]1CC[C@H]2[C@@H]3CCC4C[C@H](O)CC[C@]4(C)[C@H]3CC[C@]12C` (stereo not given in full): the growth inhibition was 5.8% in assay [1]; -2.55% in assay [2]; -16.4% in assay [3]; 11.3% in assay [4]; 6.2% in assay [5]; -6.05% in assay [6].
As for `O=c1[nH]cnc2oc(-c3ccccc3)nc12`, the growth inhibition is -0.3% in assay [1]; -0.7% in assay [2]; -6.35% in assay [3]; -41.2% in assay [4]; -15.8% in assay [5]; 4.75% in assay [6].
As to `O=C(O)C1(Br)CC1(c1ccccc1)c1ccccc1` (stereo not given), the growth inhibition in assay [1] is 28.2%; in assay [2], 5.25%; in assay [3], 3.65%; in assay [4] it was -14.1%; in assay [5], -0.7%; in assay [6] it was 26.1%.
In the case of `CN(N=O)C(N)=NC(=O)c1ccccc1`, the growth inhibition in assay [1] was 11.4%; in assay [2], 10%; in assay [3] it was 20.9%; in assay [4] it was -20.6%; in assay [5] it was -16.1%; in assay [6], -35.3%.
`Clc1ccc(CSc2cnnc3c(Br)cccc23)c(Cl)c1`: the growth inhibition was -5.3% in assay [1]; -11.5% in assay [2]; -10.8% in assay [3]; -39.2% in assay [4]; 1.8% in assay [5]; 0.85% in assay [6].
With `N#C/C(=C/N1C(=O)/C(=C/c2ccc([N+](=O)[O-])cc2)SC1=S)C(N)=O`, the growth inhibition in assay [1] is 45%; in assay [2], 56.5%; in assay [3], 63.4%; in assay [4], 54.3%; in assay [5] it was 45%; in assay [6], 42%.
`Nc1ncnc2nc[nH]c12`: the growth inhibition was -8.7% in assay [1]; -6.7% in assay [2]; 13.9% in assay [3]; -24.7% in assay [4]; -12.1% in assay [5]; -5.7% in assay [6].
For `Cc1c2oc3c(C)ccc(C(=O)NCCN4CCCC4)c3nc-2c(C(=O)NCCN2CCCC2)c(N)c1=O`, the growth inhibition in assay [1] is 64.5%; in assay [2] it was 17.4%; in assay [3] it was 5.9%; in assay [4], 4.2%; in assay [5], 3.6%; in assay [6], 9.65%.
